# GPT2 inh: blocks human glutamate pyruvate transaminase 2. Recombinant GPT2, coupled pyruvate oxidase/HRP Amplex Red fluorescence. Potency, µM (series often up to 57.7 µM), inactives show top-dose activity change, negative = inhibition, most hits filed as inhibitors. 100,000 tested, 0.25% active. AID 1671188; also: potency is read from the fitted curve at half-maximal effect; nearly all actives have a fitted effect of over 60% in size
#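 Inhibition is scored from Amplex Red fluorescence generated when pyruvate oxidase and HRP act on pyruvate released by GPT2. Reactions contain 10ng/uL enzyme, 250uM a-KG and 2mM L-alanine and run 30 min at room temperature.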
# SNCA expr inhib: reduces expression of the alpha-synuclein gene | HEK-293 SNCA-luciferase knock-in, luminescence, 24 h | Potency, µM (series often up to 57.2 µM), without a hit: top-dose activity change, negative = inhibition, most hits filed as inhibitors | 140,000 tested, 0.17% active | AID 1671194;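 also: potency is read from the fitted curve at half-maximal effect; plate controls were DMSO cells for no effect and cell-free wells for full effect; nearly all actives have a fitted effect of over 45% in size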
# IP6K1 inh: inhibitors of human IP6K1 | Q92551 | IP6K1 kinase, ADP-Glo luminescence, 2 h; hits give low values | activity change, % (series mostly up to about 58 µM) | 140,000 tested, 0.81% active; in the data active = activity change below about -25%
# Target sequence (Q92551 whole entry, looked up): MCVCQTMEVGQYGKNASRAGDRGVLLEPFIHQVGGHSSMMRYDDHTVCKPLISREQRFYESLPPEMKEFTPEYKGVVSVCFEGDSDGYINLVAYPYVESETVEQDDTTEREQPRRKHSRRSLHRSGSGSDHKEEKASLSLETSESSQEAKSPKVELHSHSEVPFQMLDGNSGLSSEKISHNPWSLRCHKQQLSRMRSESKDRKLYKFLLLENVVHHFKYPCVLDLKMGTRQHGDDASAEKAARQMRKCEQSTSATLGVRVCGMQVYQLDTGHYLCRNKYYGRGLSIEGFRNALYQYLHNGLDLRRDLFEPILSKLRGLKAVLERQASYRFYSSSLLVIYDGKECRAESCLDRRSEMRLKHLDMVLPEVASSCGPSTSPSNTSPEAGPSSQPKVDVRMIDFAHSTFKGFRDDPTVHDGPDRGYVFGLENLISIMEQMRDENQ
#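 ADP-Glo luminescence measures ADP made by human IP6K1 during a 2 h RT reaction with ATP/IP6 (mix at 1.3 mM/130 uM); top library doses 57.5 and 19.1 uM final.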
# HEK293 viab: cell viability loss counter-screen | 150,000 tested, 0.12% active | HEK-293-SNCA-luc viability, GF-AFC fluorescence, 24 h | AID 1671193 | Potency, µM (highest dose often 57.1 µM), without a hit: at the top dose activity change, negative = cytotoxicity, actives largely listed as cytotoxic;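 also: potency is read from the fitted curve at half-maximal effect; 0% = DMSO-treated cells and -100% = medium-only wells without cells; nearly all actives have a fitted effect of over 30% in size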
#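 Cytotoxicity counterscreen: after 24 h compound treatment of genome-edited SNCA-luciferase HEK-293 cells, live-cell protease substrate GF-AFC read by fluorescence after 30 min; activity scaled between DMSO (0%) and medium-only (-100%), curves Hill-fitted.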
# Active calls of the source: *; i = inactive; ? = inconclusive; nt = no result shown; ! = not confirmed by another sample; [ ] = remark or other dose. Only some compounds are listed: those with a hit (about 1% of all), similar ones and a draw of the others. Unless noted, calls follow the shape of the dose curve; as a rule, active = well fitted curve in the direction sought with a large enough effect; inconclusive = small, poorly fitted or top-dose-only effect, or another doubt; inactive = no such curve, though single readings can be large; an effect the other way counts as inactive or inconclusive. Unless noted, % is scaled to controls: 0 for no effect and ±100 for the full control effect.
SMILES,GPT2 inh,SNCA expr inhib,IP6K1 inh,HEK293 viab
CC1(C)CCC2=C(O1)c1ccccc1C(=O)C2=O,3.4µM*!,?,nt,?
CNC(=O)c1ccc(Nc2ncc(C(F)(F)F)c(NCc3nccnc3N(C)S(C)(=O)=O)n2)cc1,-8%,21µM*,-4,?
COCC(=O)N1CCC(N2C(=O)c3c(c(C)nn3-c3ccccc3)C2C)CC1 (centres undefined),nt,nt,7,nt
C[C@](N)(Cc1ccc(O)c(O)c1)C(=O)O,7.9µM*,3%,4,?
COc1ccc(NC(=O)Nc2cccc(-c3ccc(N4CCOCC4)nn3)c2)cc1F,i,20µM*,-14,-26%
CN1CCN(c2ccc(-c3cccc(N)c3)nn2)CC1,i,22µM*,-10,-5%
C=CC(=O)Nc1cccc(Nc2nc(NC3CCC(N(C)C)CC3)nc3c2ncn3C(C)C)c1 (centres undefined),i,3µM*,nt,?
CN(c1ccccc1)c1ccc2nnc(-c3cc(C(=O)N4CC(O)C4)ccn3)n2n1,-3%[88.5 µM],-16%[87.6 µM],-23,7%[87.6 µM]
COc1ccc(CN2C[C@H](O)C[C@H]2c2nc(-c3cccc(C)c3)no2)c2ccccc12,-22%[88.5 µM],114%[87.6 µM],-13,-7%[87.6 µM]
COc1cccc(-c2cc(C(=O)N(C)c3ccccc3)c3cnn(C)c3n2)c1,nt,nt,5,nt
Cn1ncc2c(C(=O)NCc3ccc(Cl)cc3)cc(-c3cccnc3)nc21,?,-3%,-1,-1%
CC(C)CS(=O)(=O)c1oc(-c2ccc(F)cc2)nc1S(=O)(=O)c1ccccc1,nt,?,-12,4.5µM*
CN(C)Cc1c(C(=O)NCCOc2ccc(C(=O)NO)cc2)oc2ccccc12,31µM*!,-18%,-13,?
CCCc1ccc(-c2nc(C3CCOC3)no2)cc1 (centres undefined),0%,6%,22,-6%
CCOC(=O)c1ccc(N2CCN(C(=O)C3=CC(C)(C)COc4ccc(OC)cc43)CC2)cc1,nt,nt,26,nt
CC(C)c1ccc(CN2CC[C@@H]3OCC(=O)N(C(C)C)[C@H]3CC2)cc1,-9%[88.5 µM],-1%[87.6 µM],-1,-10%[87.6 µM]
CCN(CC)S(=O)(=O)c1ccc2c(c1)N(CC(=O)N1CCN(c3ccc(F)cc3)CC1)C(=O)CO2,nt,-3%,-2,?
COc1cccc([S+](=O)([O-])NC2CCN(c3ccc4nnc(-c5ccccc5)n4n3)C2)c1 (centres undefined),nt,nt,3,nt
CN(C)C(=O)N(C)Cc1cccc(N2CCN([S+](=O)([O-])c3c(Cl)cccc3Cl)CC2)c1F,nt,nt,6,nt
Cc1ccc(C(=O)Nc2ccc(CN3CCN(C)CC3)c(C(F)(F)F)c2)cc1C#Cc1cnc2cccnn12,?,?,22,30µM*!
Cc1ccc(N2CC(NC(=O)c3ccc(Br)o3)CC2=O)cc1C (centres undefined),nt,-11%,-13,-11%
O=C(c1cccc(Cl)c1)N1CCN(c2ccc3nnc(-c4ccccc4)n3n2)CC1,nt,nt,2,nt
O=C(NCc1ccccc1)C1CCN(C(=O)c2ccc(-c3cccs3)cc2)CC1,nt,nt,-11,nt
Cc1ccc(CS(=O)(=O)c2ncc(Cl)c(C(=O)Nc3nc4ccc(C)cc4s3)n2)cc1,nt,-12%,-13,4%
CC(C)c1nnc(NC(=O)c2nc(S(=O)(=O)Cc3ccccc3)ncc2Cl)s1,nt,?,-3,22µM*
SMILES,GPT2 inh,SNCA expr inhib,IP6K1 inh,HEK293 viab
Cc1ccc(CSc2oc(-c3cccs3)nc2S(=O)(=O)c2ccccc2)cc1,nt,-23%,-10,2%
CCS(=O)(=O)c1ncc(Cl)c(C(=O)Nc2ccccc2)n1,nt,2.2µM*,-7,7.1µM*
C=CCn1c(=O)c2cnc(Nc3ccc(N4CCN(C)CC4)cc3)nc2n1-c1cccc(C(C)(C)O)n1,-6%,0.48µM*,6,?
COc1ccc(C(=O)N2CCc3nc(C4CC4)nc(-c4ccc(OC)cc4)c3C2)cc1,i,-13%,-11,-21%
CN(C(=O)C(=O)Nc1ccc2nc3n(c(=O)c2c1)CCCCC3)c1cccc(C(F)(F)F)c1,nt,2%,-14,-1%
CCC(C)NC(=O)c1ccc(-c2ccc(OC)nn2)cc1Cl (centres undefined),nt,nt,-5,nt
CC(=O)Oc1c(-c2ccc(NC(=O)c3ccco3)cc2)c(-c2cccc(C)c2)nn1-c1ccc(F)cc1,25µM*,6%,-6,-6%
COc1cccc(-c2cc(C(=O)NCC3CCCCC3)c3cnn(C)c3n2)c1,nt,nt,8,nt
COc1cccc(C(=O)N2CCCC(N3C(=O)c4c(c(C)nn4-c4ccccc4)C3C(C)C)C2)c1 (centres undefined),nt,nt,6,nt
O=C(Nc1cccc(-c2ccc(N3CCOCC3)nn2)c1)Nc1cc(F)ccc1F,-2%,?,-13,?
CCOC(=O)c1ccc(O)c(O)c1,28µM*,-38%[25.6 µM],16,9%[23.9 µM]
CCOc1ccc(C(c2c(C)[nH]n(-c3ccccc3)c2=O)c2c(C)[nH]n(-c3ccccc3)c2=O)cc1OC,nt,35%,-30*,?
Cc1ccccc1C(=O)OCc1cc(=O)n2nc(C3CCCCC3)sc2n1,nt,12%,10,-9%
c1cc(-c2cnn3cc(-c4ccc(N5CCNCC5)cc4)cnc23)c2cccnc2c1,i,nt,23,24µM*
Cc1nn2c(c1-c1ccccc1OCc1ccccc1)N(CC1CC1)CCC2,-12%[88.5 µM],?,15,10µM*
CCOC(=O)c1c(C)[nH]c(C)c1S(=O)(=O)N(C)CC(=O)Nc1cc(Cl)ccc1OC,nt,-10%,-28*,-11%
O=C(O)Cc1cccc(OCCCN(Cc2cccc(C(F)(F)F)c2Cl)CC(c2ccccc2)c2ccccc2)c1,24µM*,-6%,nt,10%
O=C(NCCc1ccccc1F)c1ccc2nccn2c1,1%[88.5 µM],28%[87.6 µM],-3,-7%[87.6 µM]
CN(Cc1cc2n(n1)CCCNC2)Cc1nc(-c2ccccc2)cs1,-13%,8%,5,3%
O=C(CCl)Nc1cccc(NC2=NS(=O)(=O)c3ccccc32)c1,i,nt,4,30µM*
Cc1ccccc1C(=O)N1CCC(C(=O)N2CCC(N3Cc4ccccc4C3=O)CC2)CC1,i,-6%,2,-8%
C=CC(=O)Nc1ccc(CN2C(=O)N(c3cc(OC)cc(OC)c3)Cc3cnc(Nc4ccc(N5CCN(C)CC5)cc4)nc32)cc1,-8%,nt,-18,19µM*
COc1ccccc1N1CCN(S(=O)(=O)c2ccc(F)c(C(=O)Nc3ccc(Cl)cc3C(F)(F)F)c2)CC1,nt,-2%,-34*,7%
CCOC(=O)[C@@H]1CN(C(=O)c2csc(-c3cccs3)n2)[C@H]2c3cccc(F)c3O[C@@H]12,nt,nt,9,nt
CCOc1ccc(NC(=O)c2c(NCc3cc(OC)c(OC)cc3OC)sc3c2CCCC3)cc1,nt,2%,-30*,-5%
Cc1cccc(N(C)C(=O)Cn2c(N3CCc4ccccc4C3)nc(C)cc2=O)c1,-3%,?,18,11µM*

# Bioassay records (PubChem BioAssay)
